NPSR antag: antagonists of human neuropeptide S receptor cAMP signaling | Q6W5P4 | Potency, µM (titrated, usually from 38.3 µM), inactives show top-dose activity change, negative = inhibition, hits mostly inhibitors | CHO-NPSR cells, cAMP TR-FRET, antagonist mode | 220,000 compounds, 1% hits | AID 1461; further: potency means the concentration at half of the fitted maximal effect; nearly all actives have a fitted effect of over 50% in size
HPGD inh: inhibitors of human 15-hydroxyprostaglandin dehydrogenase (HPGD); 150,000 compounds, 4.3% hits; Potency, µM, for inactives: at the highest dose activity change, negative = inhibition, actives largely listed as inhibitors; purified HPGD, NADH fluorescence kinetic, PGE2 substrate; active means well fitted inhibition curve with a large enough effect, not every such curve was filed as active; inconclusive means small, poorly fitted or top-dose-only effect, or another doubt; inactive means no such curve, though single readings can be large or run the other way; further: potency means the concentration at half of the fitted maximal effect
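NADH formation kinetics: reaction with 30 uM PGE2 and 1 mM NAD+ (final), 20 nM enzyme, Tris-HCl pH 8 with Tween 20, after 15 min compound preincubation at room temperature. Fluorescence change, last versus first of five reads.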
ALDH1A1 block: blocks purified human ALDH1A1 activity; P00352; 220,000 compounds, 7.3% hits; Purified ALDH1A1, NADH fluorescence, propionaldehyde substrate; AID 1030; Potency, µM (highest dose often 75.3 µM), for inactives: at the highest dose activity, negative = inhibition, most hits filed as inhibitors; active means well fitted inhibition curve with a large enough effect, not every such curve was filed as active; inconclusive means small, poorly fitted or top-dose-only effect, or another doubt; inactive means no such curve, though single readings can be large or run the other way;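 further: potency means the concentration at half of the fitted maximal effect; plate controls were no enzyme wells and a reference inhibitor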
Target sequence (P00352 whole entry, looked up): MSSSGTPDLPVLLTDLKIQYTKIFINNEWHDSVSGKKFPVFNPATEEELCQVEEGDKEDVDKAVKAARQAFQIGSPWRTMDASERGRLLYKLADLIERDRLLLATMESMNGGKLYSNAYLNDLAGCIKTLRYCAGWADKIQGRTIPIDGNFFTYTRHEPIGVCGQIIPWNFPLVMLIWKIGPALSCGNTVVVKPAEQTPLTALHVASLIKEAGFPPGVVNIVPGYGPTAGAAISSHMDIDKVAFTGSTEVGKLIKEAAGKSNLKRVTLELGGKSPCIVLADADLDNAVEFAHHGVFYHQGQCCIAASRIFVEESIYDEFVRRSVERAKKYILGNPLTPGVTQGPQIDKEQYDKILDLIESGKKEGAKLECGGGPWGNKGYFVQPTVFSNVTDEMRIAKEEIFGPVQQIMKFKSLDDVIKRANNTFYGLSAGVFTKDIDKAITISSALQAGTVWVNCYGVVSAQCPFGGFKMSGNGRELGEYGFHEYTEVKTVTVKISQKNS
12-hLO inh: blocks human 12-lipoxygenase activity. purified 12-hLO, xylenol orange hydroperoxide absorbance. Potency, µM (highest dose often 57.1 µM), for inactives: top-dose activity change, negative = inhibition, actives largely listed as inhibitors. 150,000 compounds, 0.12% hits. AID 1452; further: potency means the concentration at half of the fitted maximal effect; nearly all actives have a fitted effect of over 55% in size
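Xylenol orange chromogenic assay: hydroperoxide from 12hLO oxidises Fe(II), giving red-shifted Fe(III)-XO absorbance. Conditions: 150 nM enzyme, 40 uM arachidonic acid, 25 mM Hepes pH 7.0, 0.01% Triton X-100, 30 min, room temperature.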
IMPase cell inh: IMPase inhibition in cells | P97697 | CHO-M1 cells, IP1 accumulation, HTRF TR-FRET ratio | inhibition (IP1 accumulation), % at 46.1 µM | 120,000 tested, under 10 active | AID 901; active means well fitted curve in the direction sought with a large enough effect in the signal ratio, not every such curve was filed as active; inconclusive means small, poorly fitted or top-dose-only effect, or a change in a side signal; inactive means no such curve, though single readings can be large or run the other way; the % refers to the signal ratio;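 further: cells stimulated with carbachol in lithium chloride buffer; plate controls were DMSO basal wells for no effect and reference inhibitor wells for full effect; higher means more IMPase inhibition seen as more IP1 and lower FRET ratio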
Target sequence (P97697 whole entry, looked up): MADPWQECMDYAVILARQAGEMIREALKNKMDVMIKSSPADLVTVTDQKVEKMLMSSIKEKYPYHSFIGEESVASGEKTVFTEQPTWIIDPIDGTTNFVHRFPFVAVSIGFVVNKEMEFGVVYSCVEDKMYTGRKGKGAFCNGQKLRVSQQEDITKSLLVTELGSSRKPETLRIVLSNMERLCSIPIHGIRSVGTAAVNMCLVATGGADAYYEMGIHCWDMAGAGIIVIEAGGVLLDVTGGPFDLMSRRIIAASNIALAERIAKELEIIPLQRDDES
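CHO-M1, 2000 cells/well, cultured 16–30 h; cpd up to 46 uM; carbachol (50 uM solution, stimulation buffer w/ 50 mM LiCl, pH 7.4), 30 min 37C; IP-One TR-FRET, 10 min RT; Ex 320/Em 665, 620; Hill-fit AC50.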
IMPase Li inh: membrane-permeable IMPase blocker, potentiated with lithium; CHO-M1 cells, IP1 TR-FRET (IP-One), carbachol + lithium; Potency, µM (highest dose often 59.4 µM), without a hit: at the highest dose activity, negative = IMPase inhibition, hits mostly inhibitors; 210,000 compounds, 0.35% hits; AID 1457;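 further: IP1 builds up when IMPase is blocked and the TR-FRET signal falls; potency means the concentration at half of the fitted maximal effect; plate controls were basal vehicle for no effect and high inhibitor control for full effect; nearly all actives have a fitted effect of over 50% in size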
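Readout is a homogeneous TR-FRET IP1 immunoassay (Ex 320, Em 665 and 620), where raised cytosolic IP1 lowers signal. Cells were CHO-M1 treated 30 min at 37C with test compounds plus a little lithium; AC50 values came from Hill-equation fitting.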
Numbers without * were called inactive; [ ] = remark or other dose. Only some compounds are listed: those with a hit (about 8.9% of all), similar ones and a draw of the others. Unless noted, the call rests on the fitted dose curve; in most records, active means well fitted curve in the direction sought with a large enough effect; inconclusive means small, poorly fitted or top-dose-only effect, or another doubt; inactive means no such curve, though single readings can be large; an effect the other way counts as inactive or inconclusive. Unless noted, on the % scale 0 is the no-effect control and ±100 the full control effect.

How did Cc1ccc(C=C2C(=O)c3ccccc3C2=O)s1 do in these assays?
NPSR antag: inconclusive; HPGD inh: 12.6µM*; ALDH1A1 block: 0.501µM*; 12-hLO inh: -26.4%; IMPase cell inh: 1.9; IMPase Li inh: 52.2%[38.3 µM]

Results for Cc1ccccc1N=Nc1ccc(O)c2ncccc12 ?
NPSR antag: -6.1%; HPGD inh: -4.8%; ALDH1A1 block: 12.4%; 12-hLO inh: 8.8%; IMPase Li inh: -5.2%

How did CCOC(=O)C1=NN(c2ccccc2)C(=O)/C1=C\c1ccc(N(C)C)cc1 do in these assays?
NPSR antag: -29.3%[46.1 µM]; HPGD inh: 12.6µM*; ALDH1A1 block: 1.58µM*; 12-hLO inh: -1.8%; IMPase cell inh: -1.6; IMPase Li inh: 12.6%

Results for O=C(NC(c1ccccc1)c1ccccc1)C1CCCO1 (stereo unspecified) ?
NPSR antag: 6.3%; ALDH1A1 block: 0.3%; IMPase Li inh: -13.9%

Results for CCc1ccc(CNc2ccc(O)cc2)cc1 ?
NPSR antag: -20.0%[46.1 µM]; HPGD inh: 22.4µM*; ALDH1A1 block: 7.94µM*; 12-hLO inh: inconclusive; IMPase cell inh: 29.5; IMPase Li inh: 99.3%[38.3 µM]

What do the screens show for `CC1=C(C(N)=O)C(c2ccc(Cl)cc2Cl)n2ncnc2N1` (stereo unspecified)?
NPSR antag: 1.2%[46.1 µM]; HPGD inh: -3.5%; ALDH1A1 block: 7.4%; 12-hLO inh: 2.3%; IMPase cell inh: -7.4; IMPase Li inh: -9.6%[38.3 µM]

How did CN(Cc1nc(-c2cccnc2)no1)S(=O)(=O)c1ccccc1 do in these assays?
NPSR antag: -5.5%[46.1 µM]; HPGD inh: -11.4%; ALDH1A1 block: inconclusive; 12-hLO inh: 3.1%; IMPase cell inh: -3.8; IMPase Li inh: -10.6%[38.3 µM]

Results for COc1ccc(NC(=O)Nc2ccccc2F)cc1Cl ?
NPSR antag: 5.5%; ALDH1A1 block: 8.0%; IMPase Li inh: 7.4%

What do the screens show for `CC(Cc1ccccc1)C(=O)Nc1ccccc1` (stereo unspecified)?
NPSR antag: 5.3%; HPGD inh: -10.8%; ALDH1A1 block: -1.7%; 12-hLO inh: -5.3%; IMPase Li inh: 2.9%

How did Cn1ncc(S(=O)(=O)Cc2ccccc2)c(Cl)c1=O do in these assays?
NPSR antag: inconclusive; ALDH1A1 block: 1.12µM*

How did N#Cc1c(-c2ccco2)nc(SCC(=O)Nc2cccc(Cl)c2)[nH]c1=O do in these assays?
NPSR antag: inconclusive; HPGD inh: 17.8µM*; ALDH1A1 block: inconclusive; 12-hLO inh: -13.4%; IMPase cell inh: inconclusive; IMPase Li inh: 10µM*

What do the screens show for `CC(C)[C@H](NC(=O)c1ccccc1Cl)C(=O)OCc1cc(=O)n2cc(Br)ccc2n1`?
NPSR antag: -4.2%; ALDH1A1 block: inconclusive; IMPase Li inh: 11.2µM*

How did Cc1ccc(NS(=O)(=O)c2cc(C(=O)NCc3ccccn3)ccc2Cl)cc1 do in these assays?
NPSR antag: -15.5%[46.1 µM]; HPGD inh: -7.0%; ALDH1A1 block: 10.9%; 12-hLO inh: 1.9%; IMPase cell inh: -11.2; IMPase Li inh: -13.4%[38.3 µM]

How did N#Cc1cc(-c2ccc(Cl)cc2)cnc1Sc1ccc(F)cc1 do in these assays?
NPSR antag: -9.4%[46.1 µM]; HPGD inh: inconclusive; ALDH1A1 block: inconclusive; 12-hLO inh: -1.1%; IMPase cell inh: -0.3; IMPase Li inh: 25.1µM*

How did O=C(NN1C(=O)C2C3C=CC(O3)C2C1=O)c1cccc(Br)c1 (stereo unspecified) do in these assays?
NPSR antag: 5.0%; ALDH1A1 block: 28.2µM*; IMPase Li inh: 1.2%

Results for CCc1c(C(=O)NNC(=S)NCc2ccccc2)csc1C ?
NPSR antag: 5.2%; HPGD inh: -13.1%; ALDH1A1 block: 3.0%; 12-hLO inh: -2.1%; IMPase Li inh: -9.5%

Results for CCOC(=O)N/N=C(C)/C=C/c1ccccc1 ?
NPSR antag: 8.2%; HPGD inh: 1.5%; ALDH1A1 block: 1.5%; 12-hLO inh: 0.3%; IMPase Li inh: 6.9%

What do the screens show for `COc1nc(OC)nc(N2CCC(NC(=O)C(Cc3ccc(C(C)C)cc3)NC(C)=O)CC2)n1` (stereo unspecified)?
NPSR antag: 2.0%[46.1 µM]; HPGD inh: -12.4%; ALDH1A1 block: -9.7%; 12-hLO inh: 6.8%; IMPase cell inh: -14.3; IMPase Li inh: 3.8%

How did COc1ccc([N+](=O)[O-])cc1/C=N/NC(=O)CNC(=O)c1cccc(F)c1 do in these assays?
NPSR antag: 7.0%; HPGD inh: 25.1µM*; ALDH1A1 block: inconclusive; 12-hLO inh: 0.6%; IMPase cell inh: -0.8; IMPase Li inh: 6.0%

What do the screens show for `CCCc1cc(C(=O)N(C2CCCCC2)C2CCCCC2)no1`?
NPSR antag: inconclusive; HPGD inh: 5.8%; ALDH1A1 block: 7.4%; 12-hLO inh: 7.4%; IMPase cell inh: 9.0; IMPase Li inh: 25.5%[38.3 µM]

What do the screens show for `O=C1COCCOCCOCCOCC(=O)NCCN1`?
NPSR antag: -11.4%; ALDH1A1 block: 8.0%; IMPase Li inh: 6.9%

What do the screens show for `CCOC(=O)c1ccc(N=C2NC(=O)CS2)cc1`?
NPSR antag: -11.5%[46.1 µM]; HPGD inh: 12.6µM*; ALDH1A1 block: inconclusive; 12-hLO inh: -0.7%; IMPase cell inh: -3.0; IMPase Li inh: 21.7%[38.3 µM]

What do the screens show for `CC(NC(=O)C1CCC1)c1ccc(Br)cc1` (stereo unspecified)?
NPSR antag: 16.1%; HPGD inh: -28.4%; ALDH1A1 block: 5.0%; 12-hLO inh: -4.6%; IMPase Li inh: 19.8%

How did NC(=O)CSc1nc2ccccc2n1-c1ccccc1 do in these assays?
NPSR antag: 2.6%[46.1 µM]; HPGD inh: -1.4%; ALDH1A1 block: 1.5%; 12-hLO inh: -4.9%; IMPase cell inh: -10.6; IMPase Li inh: 3.4%

How did COc1ccccc1Nc1ccc(C(=O)O)cc1[N+](=O)[O-] do in these assays?
NPSR antag: -38.1%; ALDH1A1 block: inconclusive; IMPase Li inh: 5.3%

Results for O=C(CN1CCN(Cc2ccc3c(c2)OCO3)CC1)Nc1ccc2c(c1)OCCO2 ?
NPSR antag: -14.2%[46.1 µM]; HPGD inh: -8.0%; ALDH1A1 block: 1.5%; 12-hLO inh: -5.3%; IMPase cell inh: 6.2; IMPase Li inh: 22.9%[38.3 µM]

What do the screens show for `COc1cccc(N2CCN(CC(=O)C34CC5CC(CC(C5)C3)C4)CC2)c1`?
NPSR antag: -6.6%[46.1 µM]; HPGD inh: -7.5%; ALDH1A1 block: 15.8µM*; 12-hLO inh: -1.7%; IMPase cell inh: 4.8; IMPase Li inh: 1.9%[38.3 µM]

What do the screens show for `COc1ccc2c(c1)-c1nc(/N=C/c3ccc(O)c(OC)c3)sc1CC2`?
NPSR antag: 4.8%; HPGD inh: -26.1%; ALDH1A1 block: 25.1µM*; 12-hLO inh: -6.9%; IMPase Li inh: 3.3%

Results for CCOC(=O)CSc1nc2cc3c(cc2cc1CC)OCCO3 ?
NPSR antag: -12.3%[46.1 µM]; HPGD inh: inconclusive; ALDH1A1 block: inconclusive; 12-hLO inh: -0.8%; IMPase cell inh: -7.1; IMPase Li inh: 10.2%

Source: PubChem BioAssay (National Center for Advancing Translational Sciences (NCATS))
